From PubChem BioAssay (NCI)
The panel holds about 83,000 compounds, 20% with a hit somewhere; the sample as a whole holds those more often.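 How to read the values: 0–100, growth inhibition (40 = 60% inhibited); 0, no net growth; -100 to 0, cell death (-40 = 40% of starting cells died; -100 = all dead).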 Calls of active or inactive are those of the source. How the source made its calls: active means growth percent below 10; inactive means the rest.

system: OVCAR-5 ovarian; assay: NCI-60 one-dose screen, 48 h (100 = growth as untreated, 0 = no growth, -100 = all killed); conditions: 10 µM unless noted

Row | SMILES | growth
1 | CNC(=O)c1cc(Oc2ccc3nc(NC(=O)Nc4ccc(F)cc4F)sc3c2)ccn1 | 95.2% (inactive)
2 | CCOC(=O)c1c2c(n3ccc(NC(=O)CCN4CCCC4)cc13)C(=O)c1ncccc1C2=O | -67.4% (active)
3 | CNC(=O)c1cc(Oc2ccc3nc(NC(=O)c4cc(C(F)(F)F)cc(C(F)(F)F)c4)sc3c2)ccn1 | 51.6% (inactive)
4 | CC(=O)CC(=O)c1ccccc1.[Cu+2] | 107% (inactive)
5 | O=c1c2cccc3c(N4CCOCC4)ccc(c32)c2nc3ccccc3n12 | 99.2% (inactive)
6 | CN(C)C(=O)OCc1ccc2c(Cl)cc(Cl)c(O)c2n1 | 77.4% (inactive)
7 | COc1ccc(-c2ccc(-c3ccc(C(=N)N)nc3)s2)cc1 | -73.1% (active)
8 | CN1CCN(c2ccc(Nc3ncc4[nH]c(=O)n(Cc5ccccc5N)c4n3)cc2)CC1 | 79.1% (inactive)
9 | NC(=N\N=C/c1ccc(Cl)cc1Cl)/C(N)=N\N=C/c1ccc(Cl)cc1Cl | 71.6% (inactive)
10 | C=C1C(=O)O[C@H]2[C@H]1CC/C(COC(=O)NCc1ccc(Cn3c(=O)sn(CCCC)c3=O)cc1)=C\CC[C@@]1(C)O[C@@H]21 | 71.9% (inactive)
11 | FC(F)(F)c1cccc(-c2nnn(Cc3cc(-c4cccc(Cl)c4)no3)n2)c1 | 101% (inactive)
12 | O=C(c1ccc(F)cc1)C1CCN(CCn2c(=O)[nH]c3ccccc3c2=O)CC1 | 99.9% (inactive)
13 | Cc1ccc(C2(C)NC(=O)N(CC(=O)Nc3cccc(C)c3)C2=O)cc1 (stereo unspecified) | 97.1% (inactive)
14 | CC1(C)C2=C(C(=O)N1Cc1ccccc1)C(c1ccco1)N(C(=O)C1CCC1)CCN2 (stereo unspecified) | 95.6% (inactive)
15 | COc1ccc(Nc2nccc(Nc3ccc4[nH]ncc4c3)n2)cc1 | 52.1% (inactive)
16 | Cc1nn(-c2ccccc2)c(Oc2ccccc2)c1/C=N/NC(=O)Cn1c(=O)sc2ccccc21 | 81.5% (inactive)
17 | O=C(Nc1ncc(Cc2ccc(Cl)cc2)s1)c1ccc2c(c1)OCCO2 | 37.1% (inactive)
18 | C#Cc1ccc(NC(=O)Cc2ccc(/C=C/C(=O)c3nccn3C)cc2)cc1 | 105% (inactive)

Row | SMILES | growth
19 | CN(C)CCOc1nc2c3cc([N+](=O)[O-])ccc3nn2c2ccccc12 | 58.6% (inactive)
20 | CCN(CC)CCCC(Nc1c2ccc(Cl)cc2nc2ccc(OC)cc12)c1ccncc1 (stereo unspecified) | 96.6% (inactive)
21 | CCOC(=O)c1cnc2sc(-c3ccc(OC)cc3)nc2c1Cl | 118% (inactive)
22 | COc1ccc2c(O)cc3c(c2c1)[C@H](CCl)CN3C(=O)c1cc2cc(NC(=O)CCN3CCOCC3)ccc2[se]1 | -44.6% (active)
23 | Oc1ccc(Cc2ccc(O)c3ncccc23)c2cccnc12 | 21.6% (inactive)
24 | CO[C@]12C=C/C(=C(/C(=O)OCc3cccnc3)C(=O)CCCCCCCC[C@]3(OC)C=C/C(=C(/C(=O)OCc4cccnc4)C(=O)CCCCCCCC1)O3)O2 | -52.1% (active)
25 | CC(C)=CCC[C@](C)(O)C1CC[C@]2(C)[C@@H]1CC[C@@H]1[C@@]3(C)CC/C(=N\OCCC#N)C(C)(C)[C@@H]3CC[C@]12C (stereo partly specified) | 99.1% (inactive)
26 | Cn1cc(-c2ccc3c(Nc4cccc(NC(=O)Nc5cccc(F)c5)c4)ncnc3c2)cn1 | 67.6% (inactive)
27 | O=c1oc2ccccc2cc1-c1nn(-c2ccccc2)cc1/C=N/Nc1nc(-c2ccccc2)c(N=Nc2ccccc2)s1 | 102% (inactive)
28 | CCCNNC(=O)c1ccc(CNC(=O)/C=C/c2ccccc2)cc1 | 18.1% [2.5 µM] (inactive)
29 | C=C(CNCCO)[C@@H]1CC[C@]2(CO)CC[C@]3(C)[C@H](CC[C@@H]4[C@@]5(C)CCC(NCCO)C(C)(C)[C@@H]5CC[C@]43C)[C@@H]12 (stereo partly specified) | 90.6% (inactive)
30 | COc1cccc(-c2cc(-c3ccc(Nc4nc(Nc5ccc(Cl)cc5)nc(Nc5ccc(Cl)cc5)n4)cc3)nc(N)c2C#N)c1 | 82.2% (inactive)
31 | CN1CCN(Cc2ccc(NC(=O)c3cncc(C#Cc4cnc(N)c5ccc(C#N)cc45)c3)cc2C(F)(F)F)CC1 | -79.6% (active)
32 | COc1ccc2c(c1)c(-c1nc(-c3cn(C)c4ccncc34)cs1)cn2C | -16.7% (active)
33 | Cn1ccnc1C(=O)/C=C/c1ccc(CC(=O)Nc2cc(F)c(F)c(F)c2)cc1 | 17.9% (inactive)
34 | Cc1ccc(Nc2cc(N)nc(N)n2)cc1 | 107% (inactive)
35 | Cc1nc2ccccc2c(/C=C/c2ccc(Cl)cc2)c1C(=O)/C=C/c1ccccc1 | -21.8% (active)
36 | NS(=O)(=O)Oc1cccc(-c2nc3sccn3c2-c2ccccc2)c1 | 95.2% (inactive)

system: OVCAR-4 ovarian; assay: as above; conditions: 10 µM unless noted

Row | SMILES | growth
37 | CNC(=O)c1cc(Oc2ccc3nc(NC(=O)Nc4ccc(F)cc4F)sc3c2)ccn1 | 34.2% (inactive)
38 | CCOC(=O)c1c2c(n3ccc(NC(=O)CCN4CCCC4)cc13)C(=O)c1ncccc1C2=O | -68.1% (active)
39 | CNC(=O)c1cc(Oc2ccc3nc(NC(=O)c4cc(C(F)(F)F)cc(C(F)(F)F)c4)sc3c2)ccn1 | 15.8% (inactive)
40 | CC(=O)CC(=O)c1ccccc1.[Cu+2] | 106% (inactive)
41 | O=c1c2cccc3c(N4CCOCC4)ccc(c32)c2nc3ccccc3n12 | 69.9% (inactive)
42 | CN(C)C(=O)OCc1ccc2c(Cl)cc(Cl)c(O)c2n1 | 20.8% (inactive)
43 | COc1ccc(-c2ccc(-c3ccc(C(=N)N)nc3)s2)cc1 | -79.7% (active)
44 | CN1CCN(c2ccc(Nc3ncc4[nH]c(=O)n(Cc5ccccc5N)c4n3)cc2)CC1 | 93.6% (inactive)
45 | NC(=N\N=C/c1ccc(Cl)cc1Cl)/C(N)=N\N=C/c1ccc(Cl)cc1Cl | -34% (active)
46 | C=C1C(=O)O[C@H]2[C@H]1CC/C(COC(=O)NCc1ccc(Cn3c(=O)sn(CCCC)c3=O)cc1)=C\CC[C@@]1(C)O[C@@H]21 | 29.2% (inactive)
47 | FC(F)(F)c1cccc(-c2nnn(Cc3cc(-c4cccc(Cl)c4)no3)n2)c1 | 116% (inactive)
48 | O=C(c1ccc(F)cc1)C1CCN(CCn2c(=O)[nH]c3ccccc3c2=O)CC1 | 109% (inactive)
49 | Cc1ccc(C2(C)NC(=O)N(CC(=O)Nc3cccc(C)c3)C2=O)cc1 (stereo unspecified) | 99.3% (inactive)
50 | COc1ccc(C(=O)C2OC3=C(C(=O)CC(C)(C)C3)C2c2cccc(Oc3ccccc3)c2)cc1 (stereo unspecified) | 86.3% (inactive)
51 | CC1(C)C2=C(C(=O)N1Cc1ccccc1)C(c1ccco1)N(C(=O)C1CCC1)CCN2 (stereo unspecified) | 97.1% (inactive)
52 | COc1ccc(Nc2nccc(Nc3ccc4[nH]ncc4c3)n2)cc1 | 33.3% (inactive)
53 | Cc1nn(-c2ccccc2)c(Oc2ccccc2)c1/C=N/NC(=O)Cn1c(=O)sc2ccccc21 | 44.1% (inactive)
54 | CCN1C(=O)N(CC)C2C1NC(=S)N2/N=C/C=C/c1cccs1 (stereo unspecified) | 57.3% (inactive)
55 | O=C(Nc1ncc(Cc2ccc(Cl)cc2)s1)c1ccc2c(c1)OCCO2 | 50% (inactive)
56 | C#Cc1ccc(NC(=O)Cc2ccc(/C=C/C(=O)c3nccn3C)cc2)cc1 | 69.9% (inactive)

Row | SMILES | growth
57 | CN(C)CCOc1nc2c3cc([N+](=O)[O-])ccc3nn2c2ccccc12 | 62.4% (inactive)
58 | CCN(CC)CCCC(Nc1c2ccc(Cl)cc2nc2ccc(OC)cc12)c1ccncc1 (stereo unspecified) | 68.5% (inactive)
59 | CCOC(=O)c1cnc2sc(-c3ccc(OC)cc3)nc2c1Cl | 86.9% (inactive)
60 | COc1ccc2c(O)cc3c(c2c1)[C@H](CCl)CN3C(=O)c1cc2cc(NC(=O)CCN3CCOCC3)ccc2[se]1 | -25.4% (active)
61 | Oc1ccc(Cc2ccc(O)c3ncccc23)c2cccnc12 | 14.2% (inactive)
62 | CO[C@]12C=C/C(=C(/C(=O)OCc3cccnc3)C(=O)CCCCCCCC[C@]3(OC)C=C/C(=C(/C(=O)OCc4cccnc4)C(=O)CCCCCCCC1)O3)O2 | -65.6% (active)
63 | CC(C)=CCC[C@](C)(O)C1CC[C@]2(C)[C@@H]1CC[C@@H]1[C@@]3(C)CC/C(=N\OCCC#N)C(C)(C)[C@@H]3CC[C@]12C (stereo partly specified) | 79.9% (inactive)
64 | Cn1cc(-c2ccc3c(Nc4cccc(NC(=O)Nc5cccc(F)c5)c4)ncnc3c2)cn1 | 67.6% (inactive)
65 | O=c1oc2ccccc2cc1-c1nn(-c2ccccc2)cc1/C=N/Nc1nc(-c2ccccc2)c(N=Nc2ccccc2)s1 | 84.7% (inactive)
66 | CCCNNC(=O)c1ccc(CNC(=O)/C=C/c2ccccc2)cc1 | 63.2% [2.5 µM] (inactive)
67 | C=C(CNCCO)[C@@H]1CC[C@]2(CO)CC[C@]3(C)[C@H](CC[C@@H]4[C@@]5(C)CCC(NCCO)C(C)(C)[C@@H]5CC[C@]43C)[C@@H]12 (stereo partly specified) | 77.1% (inactive)
68 | COc1cccc(-c2cc(-c3ccc(Nc4nc(Nc5ccc(Cl)cc5)nc(Nc5ccc(Cl)cc5)n4)cc3)nc(N)c2C#N)c1 | 23.6% (inactive)
69 | CC(C)C(=O)Nc1ncc(C(=O)NCCN(Cc2ccccc2)C(=O)c2ccc(S(=O)(=O)Nc3ccccc3)cc2)s1 | 112% (inactive)
70 | CN1CCN(Cc2ccc(NC(=O)c3cncc(C#Cc4cnc(N)c5ccc(C#N)cc45)c3)cc2C(F)(F)F)CC1 | -56.8% (active)
71 | COc1ccc2c(c1)c(-c1nc(-c3cn(C)c4ccncc34)cs1)cn2C | -3.39% (active)
72 | O=C(OCC(O)(CO)C(=O)NC12CC3CC(CC(C3)C1)C2)c1ccc(Cl)cc1 (stereo unspecified) | 107% (inactive)
73 | Cn1ccnc1C(=O)/C=C/c1ccc(CC(=O)Nc2cc(F)c(F)c(F)c2)cc1 | 41.7% (inactive)
74 | Cc1ccc(Nc2cc(N)nc(N)n2)cc1 | 96.9% (inactive)
75 | Cc1nc2ccccc2c(/C=C/c2ccc(Cl)cc2)c1C(=O)/C=C/c1ccccc1 | 33.1% (inactive)
76 | NS(=O)(=O)Oc1cccc(-c2nc3sccn3c2-c2ccccc2)c1 | 74.9% (inactive)
